This is a sample that favours compounds with a hit; in the whole collection about 3.6% have one here.
TWEAK Fn14 block = blocks TWEAK-Fn14 interaction in a reporter cell assay; TWEAK-stimulated Fn14 reporter cells, luciferase luminescence, 8 h; inhibition, % at 10 µM; actives 2% (n = 360,000); AID 1159606; in the data active = inhibition above about 50%
LMP1 NFkB inh = Epstein-Barr LMP1 NF-kappaB reporter inhibition | LMP1-induced NF-kappaB luciferase reporter cells, luminescence | inhibition, % at 12.5 µM | actives 0.69% (n = 350,000) | AID 504558; in the data active = inhibition above about 41%;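 note: 0% = neutral control wells and 100% = reference inhibitor control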
LGR2 antag = blocks bursicon-induced cAMP signaling via Drosophila LGR2; HEK293 LGR2, CRE-luciferase, bursicon-stimulated, 4 h; inhibition, % at 9.99 µM; actives 0.35% (n = 380,000); AID 720647;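 active = drop in luminescence signal, shown as inhibition above about 50% in the replicate tests, limit read from the data, passing the limit was not always enough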;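 note: agonist challenge used bursicon conditioned medium at about half maximal strength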
HSF-1 act = increases HSF-1 driven luciferase reporter signal; AID 504408; activation, % at 9 µM; NIH3T3-HGL HSF-1 luciferase reporter, MG132, 8 h; 100% = twice DMSO control signal; actives 1.7% (n = 300,000);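 active = mean replicate activation of at least 50% with a set share of replicates each reaching 50%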;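 note: 0% = median of the neutral control wells and 100% = twice that signal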
TROY NFkB inh = blocks TROY-dependent signaling in reporter cells; Q293 LMP1-TROYcd NF-kB luciferase reporter, 4 h; inhibition, % at 10 µM; actives 0.98% (n = 360,000);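 active = compounds whose plate-normalised and pattern-corrected inhibition of the luciferase reporter signal at the single screening dose is 50% or more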
HSF1 inhib = HSF1 inhibition; NIH3T3-HGL HSE-luciferase, MG132-induced, luminescence 8 h; active compounds read low; activity change, negative = inhibition, % at 7.5 µM (by protocol); actives 0.77% (n = 300,000); AID 2098;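 active = more than half of replicate wells show activity change below -50%, luminescence cut by over half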;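 note: luciferase reports HSF-1 transcriptional activity via heat shock element; 0% = median of DMSO wells and -100% = zero luminescence signal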
Numbers without * were called inactive.

Results for ON=C1c2ccccc2-c2ccccc21 ?
TWEAK Fn14 block: 14; LMP1 NFkB inh: 0; LGR2 antag: 3; HSF-1 act: 57*; TROY NFkB inh: 3; HSF1 inhib: 20

What do the screens show for `Oc1ccc(Cl)c2cccnc12`?
TWEAK Fn14 block: 13; LMP1 NFkB inh: 6; LGR2 antag: 1; TROY NFkB inh: 1

Results for O=C(NC(=S)NCc1cccnc1)c1cc2ccccc2o1 ?
TWEAK Fn14 block: -27; LMP1 NFkB inh: -5; LGR2 antag: -12; HSF-1 act: 21; TROY NFkB inh: -10; HSF1 inhib: 5

What do the screens show for `Cn1c(N)c(C(=O)COC(=O)c2ccccc2C(=O)c2ccc(Cl)c([N+](=O)[O-])c2)c(=O)n(C)c1=O`?
TWEAK Fn14 block: 88*; LMP1 NFkB inh: 2; TROY NFkB inh: 65*

What do the screens show for `CN(C)C(=O)C[C@H]1CC[C@H](NC(=O)C2CCOCC2)[C@H](CO)O1`?
LGR2 antag: 8

How did O=C(C[C@H]1C=C[C@@H](NC(=O)c2cccnc2)[C@@H](CO)O1)NCc1ccc(Cl)c(Cl)c1 do in these assays?
LGR2 antag: 11

How did CCCN(C)C[C@H]1OCCCC[C@@H](C)Oc2ccc(NS(=O)(=O)c3c(C)noc3C)cc2C(=O)N([C@@H](C)CO)C[C@H]1C do in these assays?
LGR2 antag: 15

How did Cc1c(C(=O)C(=O)NCc2cccs2)c2ccccc2n1C do in these assays?
TWEAK Fn14 block: -12; LMP1 NFkB inh: -7; LGR2 antag: -16; HSF-1 act: -93; TROY NFkB inh: -1; HSF1 inhib: -92*

Results for CC(=O)c1c(C)n(-c2ccc(C)cc2C)c2ccc(O)cc12 ?
TWEAK Fn14 block: 58*; LMP1 NFkB inh: 23; LGR2 antag: 21; HSF-1 act: -7; TROY NFkB inh: 22; HSF1 inhib: -3

What do the screens show for `O=C1C(Cl)=C(NCCc2ccccc2)C(=O)c2ccccc21`?
TWEAK Fn14 block: 2; LMP1 NFkB inh: -5; LGR2 antag: -23; TROY NFkB inh: -23

What do the screens show for `O=C(COC(=O)Cn1cnc2ccccc21)Nc1cc(S(=O)(=O)N2CCOCC2)ccc1Cl`?
TWEAK Fn14 block: 6; LMP1 NFkB inh: 1; LGR2 antag: -11; HSF-1 act: 8; TROY NFkB inh: 0; HSF1 inhib: -1

Results for COC(=O)c1ccc(CCc2cc(O)c(Br)cc2O)cc1 ?
TWEAK Fn14 block: 92*; LMP1 NFkB inh: -75; LGR2 antag: -13; TROY NFkB inh: -4

What do the screens show for `CO[C@H]1CN(C)C(=O)c2cc(NC(=O)C3CC3)ccc2OC[C@@H](C)N(Cc2ccncc2)C[C@H]1C`?
LGR2 antag: 31

Results for O=C(c1cccnc1)N1CC2(C1)[C@@H](c1ccccc1)[C@@H](CO)N2CC1CC1 ?
LGR2 antag: 4

How did O=C(Nc1ccccc1Cl)Nc1ccccc1Cl do in these assays?
TWEAK Fn14 block: -9; LMP1 NFkB inh: 0; LGR2 antag: -13; HSF-1 act: 8; TROY NFkB inh: -22; HSF1 inhib: 10

How did C[C@@H](O)C#Cc1ccc([C@@H]2[C@H]3CN(C(=O)c4ccncc4)CCCCN3[C@H]2CO)cc1 do in these assays?
LGR2 antag: -2

Results for CO[C@H]1CN(C)C(=O)c2cc(NC(=O)C3CCCC3)ccc2OC[C@H](C)N(S(C)(=O)=O)C[C@H]1C ?
LGR2 antag: 10

How did COc1cc(NC(=O)c2cccs2)c(C(=O)OCC(=O)c2cc(C)n(-c3ccc(F)cc3)c2C)cc1OC do in these assays?
TWEAK Fn14 block: 90*; LMP1 NFkB inh: 18; LGR2 antag: 38; HSF-1 act: -68; TROY NFkB inh: 83*; HSF1 inhib: -64*

Results for S=c1[nH]nc(-c2cnccn2)n1-c1ccccc1 ?
TWEAK Fn14 block: -12; LMP1 NFkB inh: -13; HSF-1 act: -75; TROY NFkB inh: 7; HSF1 inhib: -67*

How did Cc1ccc(NC(=O)CSc2nnc(-c3cccnc3)s2)cc1 do in these assays?
TWEAK Fn14 block: 3; LMP1 NFkB inh: 3; LGR2 antag: 3; HSF-1 act: -12; TROY NFkB inh: -6; HSF1 inhib: -3

How did CC(=NCc1ccco1)c1c(C)[nH]n(-c2nc3ccccc3s2)c1=O do in these assays?
TWEAK Fn14 block: 90*; LMP1 NFkB inh: 20; TROY NFkB inh: 84*

How did Cc1cc(SCC(=O)Nc2cccc(S(=O)(=O)NC3=NCCCCC3)c2)c(C)cc1Br do in these assays?
TWEAK Fn14 block: 5; LMP1 NFkB inh: 1; LGR2 antag: 23; HSF-1 act: 38; TROY NFkB inh: 37; HSF1 inhib: 18

How did COc1cc(NCCCCCCCN)c2ncccc2c1 do in these assays?
TWEAK Fn14 block: 97*; LMP1 NFkB inh: 4; HSF-1 act: 6; TROY NFkB inh: -7; HSF1 inhib: 10

What do the screens show for `O=c1[nH]c(C2CCN(S(=O)(=O)c3cccc([N+](=O)[O-])c3)CC2)nc2c1nnn2Cc1ccccc1`?
TWEAK Fn14 block: 4; LMP1 NFkB inh: 2; LGR2 antag: 4; HSF-1 act: 61*; TROY NFkB inh: 9; HSF1 inhib: 27

What do the screens show for `CC(=O)C1=C(c2ccc(Br)cc2)C(=O)c2ccccc2C1=O`?
TWEAK Fn14 block: 103*; LMP1 NFkB inh: 92*; LGR2 antag: 99*; HSF-1 act: -13; TROY NFkB inh: 57*; HSF1 inhib: -13

What do the screens show for `COc1ccc(CN(C)C[C@H]2OCCCC[C@H](C)Oc3ccc(NS(=O)(=O)c4ccccc4)cc3C(=O)N([C@@H](C)CO)C[C@H]2C)cc1`?
LGR2 antag: -2

How did Cc1cc(C)c(OCCCCn2cnc3ccccc3c2=O)c(C)c1 do in these assays?
TWEAK Fn14 block: -18; LMP1 NFkB inh: 8; HSF-1 act: 56*; TROY NFkB inh: 32; HSF1 inhib: 23

What do the screens show for `O=C(NNS(=O)(=O)c1ccc(F)cc1)c1ccc(O)cc1`?
TWEAK Fn14 block: 62*; LMP1 NFkB inh: 12; LGR2 antag: -8; HSF-1 act: 19; TROY NFkB inh: 6; HSF1 inhib: 1

How did C[C@@H]1CC[C@]2(C(=O)O)CC[C@]3(C)C(=CCC4[C@]56CC[C@@](O)(OC5)C(C)(C)C6CC[C@]43C)C2[C@H]1C (stereo partly specified) do in these assays?
TWEAK Fn14 block: 8; LMP1 NFkB inh: 5; TROY NFkB inh: 63*

How did C[C@H](CO)N1C[C@H](C)[C@H](CN(C)Cc2ccccc2C(=O)O)Oc2ncc(C3=CCCC3)cc2C1=O do in these assays?
LGR2 antag: -14
